Molecules are shown by their SMILES. Out of some 370,000 compounds screened, about 1,100 (0.3%) were called active. No stated cut-off is given here; in the data, active means inhibition above about 13%; inactive means the rest. The sample as a whole holds a higher share of actives than the screen did.

The target of this experiment is Methyl-CpG-binding domain protein 2 (Homo sapiens) (UniProt Q9UBB5). Briefly: MBD2-DBD methyl-oligonucleotide interaction blockers – biochemical, TR-FRET, DNA-binding domain, human, primary screen (AID 686964). As to conditions: MBD2 binding to methylated oligonucleotide, at 4.4 µM, stronger effect = higher value.
Methyl-CpG-binding domain protein 2 (Homo sapiens), sequence (Q9UBB5 whole entry, looked up, the tested form may be a part): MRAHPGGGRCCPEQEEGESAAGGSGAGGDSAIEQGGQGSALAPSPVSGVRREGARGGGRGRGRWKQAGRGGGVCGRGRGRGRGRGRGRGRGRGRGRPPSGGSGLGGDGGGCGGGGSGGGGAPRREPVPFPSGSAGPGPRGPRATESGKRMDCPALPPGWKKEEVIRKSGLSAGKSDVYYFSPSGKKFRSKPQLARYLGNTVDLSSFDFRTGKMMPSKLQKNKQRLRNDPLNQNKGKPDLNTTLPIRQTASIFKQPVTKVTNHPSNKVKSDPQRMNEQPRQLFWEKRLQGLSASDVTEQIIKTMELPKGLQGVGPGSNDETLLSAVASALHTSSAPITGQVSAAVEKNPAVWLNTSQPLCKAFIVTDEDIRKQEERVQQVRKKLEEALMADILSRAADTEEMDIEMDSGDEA
As for `O=C1CCC2(CCC(c3ccc(Cl)cc3)CC2)N1CCO` (stereo unspecified), the inhibition was -0.8% (inactive).

Turning to `COC(=O)CC1CCc2cc(C)cc(C(CC(C)C)NC(=O)[C@H](CC(C)C)NC(=O)OCc3ccccc3)c2O1` (stereo partly specified), the inhibition is 4.23% (inactive).

With `Fc1ccc2nc(COCc3nc4ccc(F)cc4[nH]3)[nH]c2c1`, the inhibition was -0.41% (inactive).

Take `CCOc1ccc(NC(=O)c2cc(C)nc3ccccc23)cc1`: the inhibition is 16.2% (active).

Take `CN(C)[C@@H]1C(=O)C(C(N)=O)=C(O)[C@@]2(O)C(=O)C3=C(O)c4c(O)ccc(Cl)c4[C@@H](O)[C@H]3C[C@@H]12`: the inhibition is 17.8% (active).

As for `CCOc1ccc(-n2c(SCC(=O)Nc3cc(C)c(NC(=O)c4ccccc4)cc3OC)nnc2-c2cccs2)cc1`, the inhibition is -6.74% (inactive).

Consider `O=C(c1ccncc1)N1CC[C@H]2[C@H](CCCN2Cc2ccc(F)cc2)C1`, for which the inhibition was -6.65% (inactive).

As for `CCOc1cc(N2CCOCC2)c(OCC)cc1NC(=O)c1cc(C)nc2ccccc12`, the inhibition is 13.2% (active).

For `Cc1ccc(S(=O)(=O)NCCSC(C)(C)C)cc1`, the inhibition was 0.35% (inactive).

On to `CC1CCCCC1NC(=O)c1cn(C)c2ccc(S(=O)(=O)N3CCOCC3)cc2c1=O` (stereo unspecified), for which the inhibition is 0.43% (inactive).

In the case of `CCOC(=O)C1C(=O)OC2(CCCC2)C1C(=O)OCC` (stereo unspecified), the inhibition is 19.3% (active).

Turning to `Cc1cccc(S(=O)(=O)N(C)C[C@@H]2OCc3cnnn3CCCC(=O)N([C@H](C)CO)C[C@@H]2C)c1`, the inhibition is 3.06% (inactive).

`C=CCN1C(=O)[C@@H](CC(=O)N2CCN(C(=O)c3ccco3)CC2)[C@]2(C(=O)OC)CCCCC=C12`: the inhibition is 3.2% (inactive).

For `COC(=O)C[C@@H]1CC[C@@H]2[C@@H](COc3ccc(NC(=O)Nc4ccc(F)c(F)c4)cc3C(=O)N2C)O1`, the inhibition is -6.09% (inactive).

In the case of `CCOc1ncccc1C(=O)Nc1ccc(S(=O)(=O)Nc2nc(C)cc(C)n2)cc1`, the inhibition was -2.5% (inactive).

For `C[C@H]1[C@H](c2ccccc2)Oc2cc(Br)ccc2S(=O)(=O)N1Cc1cccc(F)c1`, the inhibition was 8.37% (inactive).

Take `CCn1c(=O)n2n(c1=O)[C@@]1(C=C3CCCC[C@H]32)N=C(NC(=O)c2ccccc2)N(Cc2ccccc2)[C@H]1Cc1ccccc1`: the inhibition was -2.62% (inactive).

Turning to `CCOC(=O)NC(C(F)(F)F)(C(F)(F)F)P(=O)(c1ccccc1)c1ccccc1`, the inhibition is -1.87% (inactive).

Consider `CC(C)c1nc(CNC(=O)CC2C(=O)NCCN2Cc2ccoc2)cs1` (stereo unspecified), for which the inhibition was -4.85% (inactive).

As to `COc1ccc(-c2cc(=O)oc3cc(OCC(=O)N(C)C4CCS(=O)(=O)C4)ccc23)cc1` (stereo unspecified), the inhibition is 2.11% (inactive).

Consider `CCOC(=O)C1C(c2ccc(O)cc2)NC(=O)NC1(O)C(F)(F)F` (stereo unspecified), for which the inhibition is -5.62% (inactive).

Turning to `COC(=O)c1ccc2nc(-c3ccc(Cl)cc3)c(Cc3cccc(F)c3)n2c1`, the inhibition is 2.68% (inactive).

For the molecule `COC(=O)CNc1nc(Cl)nc(N2CCC(C)CC2)n1`, the inhibition is 2.21% (inactive).

With `CC1CCCCC12NC(=O)N(CC(=O)Nc1ccc(S(=O)(=O)Nc3ncccn3)cc1)C2=O` (stereo unspecified), the inhibition is 5.36% (inactive).

As to `COc1ccc2c(CC(=O)NNC(=O)c3ccccc3F)coc2c1`, the inhibition is -1.98% (inactive).

As for `O=C1C(=O)N(Cc2ccc(-c3ccsc3)cc2)c2ccc(OC(F)(F)F)cc21`, the inhibition was -3.46% (inactive).

For the molecule `COc1ccc(Cn2cc(CN3[C@@H](CC(C)C)COc4cc(Br)ccc4S3(=O)=O)nn2)cc1`, the inhibition was 0.36% (inactive).

In the case of `CCC(C)n1[nH]c(=O)c2c(C)cc(C)nc21` (stereo unspecified), the inhibition is -4.79% (inactive).

For `Cc1c(C(=O)N2CC(C)OC(C)C2)sc2nc(-c3ccccc3)cn12` (stereo unspecified), the inhibition was -0.32% (inactive).

Consider `O=C(CNC(=O)c1ccccc1)OC(C(=O)Nc1cc([N+](=O)[O-])ccc1F)c1ccccc1` (stereo unspecified), for which the inhibition is 0.02% (inactive).

In the case of `C[C@@H]1CN([C@@H](C)CO)C(=O)c2cccc(NC(=O)Nc3cccc4ccccc34)c2O[C@H]1CN(C)S(=O)(=O)c1ccccc1F`, the inhibition was -5.98% (inactive).

As for `c1nc(COc2nsnc2N2CCOCC2)cs1`, the inhibition is -0.47% (inactive).

Consider `CCOc1ccc(N(CC(=O)NCCOc2ccccc2OC)S(=O)(=O)c2ccccc2)cc1`, for which the inhibition is 15.1% (active).

For `C=CCN(Cc1ccc2c(c1)OCO2)C(C#CC1CC1)C(C)(C)C` (stereo unspecified), the inhibition is 3.04% (inactive).

On to `Cc1cccc(CN2CCN(C3CN(Cc4cn(Cc5cc(C)cc(C)c5)nn4)S(=O)(=O)C3)CC2)c1` (stereo unspecified), for which the inhibition is 17.4% (active).

Take `CC(C)CSc1nnc(-c2cccnc2)n1Cc1ccccc1`: the inhibition was -2.93% (inactive).

Turning to `COc1ccc(-c2ccc(CCC(=O)O)n2-c2ccc(O)cc2)cc1`, the inhibition is -0.88% (inactive).

`O=S1(=O)c2ccc(Br)cc2OC[C@H](Cc2ccccc2)N1Cc1cn(Cc2ccccc2)nn1`: the inhibition is 9.67% (inactive).

For the molecule `O=C(Nc1c2c(nn1-c1ccccc1)CS(=O)(=O)C2)C1CCCC1`, the inhibition is 2.43% (inactive).

In the case of `CC(=O)N1CCc2cc(S(=O)(=O)NCCC(=O)N3CCCC3)ccc21`, the inhibition is 0.46% (inactive).

Turning to `C[C@H]1[C@H](NC(=O)c2cccc(N(C)C)c2)CC[C@@]23CCCN2C(=O)CCC[C@@H]13`, the inhibition is -0.56% (inactive).

On to `Cc1cc(C)c2nc(-c3ccco3)cc(C(=O)O)c2c1`, for which the inhibition is 13.2% (active).

In the case of `COC(=O)c1ccc2nc(C3CCCCC3)c(Cc3cccc(F)c3)n2c1`, the inhibition was 19% (active).

Consider `O=C(CCCCCN1C(=O)C2C3C=CC(C3)C2C1=O)Nc1ccccc1` (stereo unspecified), for which the inhibition is -6.87% (inactive).

For `CC(OC(=O)c1ccc(S(=O)(=O)N2CCOCC2)cc1)c1ccccc1` (stereo unspecified), the inhibition was 5.42% (inactive).

Consider `COC(=O)c1ccc2nc(-c3ccc(F)cc3)c(Cc3ccc(C)cc3)n2c1`, for which the inhibition is 3.12% (inactive).

`Cc1ccc(NC(=O)C2CC(=O)N(c3ccc4c(c3)OCCO4)C2)cc1S(=O)(=O)N1CCCCCC1` (stereo unspecified): the inhibition is 2.94% (inactive).

With `O=C(OC12CCCN(C1)/C(=C/c1cccnc1)C2)C1CCCC1` (stereo unspecified), the inhibition was -0.45% (inactive).

Turning to `Cc1cccc(N2CCN(Cc3c(C)n(C)n(-c4ccccc4)c3=O)CC2)c1C`, the inhibition was 1.05% (inactive).

As to `COC(=O)c1cn(C)c2ccc(S(=O)(=O)N3CC(C)CC(C)C3)cc2c1=O` (stereo unspecified), the inhibition is 21.1% (active).

On to `COc1cccc(CNC(=O)CNS(=O)(=O)c2ccc3nc(C)sc3c2)c1OC`, for which the inhibition is 3.15% (inactive).

As for `CSc1nnc(-c2ccc(C(F)(F)F)cn2)o1`, the inhibition is 2.79% (inactive).

On to `CC(C)CCN1CCC(C)(NC(=O)c2ccccc2)C1=O` (stereo unspecified), for which the inhibition was 0.15% (inactive).

On to `COc1nc(Oc2ccc(=O)n(C)n2)nc(N(C)C)n1`, for which the inhibition was -3.73% (inactive).

Take `O=c1[nH]cnc2c1c(-c1ccccc1)cn2-c1ccc(F)cc1`: the inhibition was 4.57% (inactive).

For the molecule `Cc1cc(C)c(S(=O)(=O)Nc2c(C)n(C)n(-c3ccccc3)c2=O)cc1[N+](=O)[O-]`, the inhibition is -5.79% (inactive).

What is called inhibition is the drop in the measured response relative to a control, in per cent.

Values taken from PubChem BioAssay AID686964 (The Scripps Research Institute Molecular Screening Center, 2013).
